PubChem BioAssay
Unmarked numbers belong to inactive results. No rule for the calls is given here.

Target: Pantothenate synthetase (Mycobacterium tuberculosis (strain ATCC 25618 / H37Rv)) (UniProt P9WIL5)
Assay: Coupled enzyme confirmation of inhibitors against recombinant Mtb PanC (AID 375);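 also: 0% = full reaction with vehicle and 100% = no enzyme background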
Conditions: coupled enzyme assay; at 10 µM, hits give high values

Chain of Pantothenate synthetase (Mycobacterium tuberculosis (strain ATCC 25618 / H37Rv)) (P9WIL5 whole entry, looked up): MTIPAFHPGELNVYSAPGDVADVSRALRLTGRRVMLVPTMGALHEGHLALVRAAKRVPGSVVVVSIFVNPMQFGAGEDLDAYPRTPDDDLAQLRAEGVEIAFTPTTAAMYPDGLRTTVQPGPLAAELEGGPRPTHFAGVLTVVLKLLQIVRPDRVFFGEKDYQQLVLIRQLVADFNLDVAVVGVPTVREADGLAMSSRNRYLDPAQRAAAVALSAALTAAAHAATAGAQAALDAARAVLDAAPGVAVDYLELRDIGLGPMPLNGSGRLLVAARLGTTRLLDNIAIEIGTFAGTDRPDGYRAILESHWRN

| SMILES | inhibition [%] |
| --- | --- |
| CN(c1ccccc1)S(=O)(=O)c1cc(C(=O)N2CCN(c3ccccn3)CC2)ccc1Cl | 0 |
| O=C(NC1CC1)C1CCN(c2ccc(S(=O)(=O)N3CCOCC3)cc2)CC1 | 0 |
| CC(=O)c1ccc(NC(=O)CCc2c(C)nc3ncnn3c2C)cc1 | 4 |
| CN(c1ccccc1)C(c1ccc(F)cc1)c1nnnn1CC1CCCO1 (stereo unspecified) | 0 |
| Cc1ccc(CCNC(=O)Cn2cccc2)cc1 | 0 |
| C=COCCNC(=O)Nc1ccc(Cl)c(Cl)c1 | 0 |
| CCOC(=O)c1c(C)[nH]c(C(=O)Cn2c(=O)c3c(ncn3CC)n(Cc3ccccc3)c2=O)c1C | 3 |
| COc1cc(C(=O)Nc2ccc(-n3cnnn3)c(C)c2)cc(OC)c1OC | 0 |
| CCOC(=O)C1=C[C@]2(CC)CCCN3CCc4c(n1c1ccccc41)[C@@H]32 | 4 |
| Nc1nnc(SCCOc2ccccc2)s1 | 3 |
| CCOC(=O)c1[nH]c(C)c(C(=O)Nc2ccc(C)cc2C)c1C | 1 |
| O=C(Nc1nc2c(s1)CCc1ccccc1-2)c1cccs1 | 8 |
| CC1CC(C)CN(CCCNC(=O)COc2cc(=O)n(C)c3ccccc23)C1 (stereo unspecified) | 0 |
| CCN(CC)C(=O)CSc1nc2ccc(NC(=O)CSc3nccn3C)cc2s1 | 7 |
| CCOCCCn1c(=NC(C)=O)c(C(=O)OCC)cc2c(=O)n3ccccc3nc21 | 0 |
| CCc1ccc2[nH]c(=O)c(C(c3nnnn3CC3CCCO3)N3CCN4CCCC4C3)cc2c1 (stereo unspecified) | 4 |
